KB-3-1 tox: qHTS assay for MDR1-selective chemotherapeutics: Primary screen using the parental adenocarcinoma cell KB-3-1; Potency, µM (top dose mostly 46.1 µM), most hits filed as cytotoxic; KB-3-1 viability, CellTiter-Glo ATP luminescence, 72 h; 400,000 tested, 1.4% active; note: % is set by controls: 0 for no effect and ±100 for the full control effect; nearly all actives have a fitted effect of over 60% in size
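Cytotoxicity in the drug-sensitive parental line KB-3-1 was scored as loss of CellTiter-Glo luminescence following 72 h incubation with compound. Values come from curve fitting of normalized concentration-response data.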
MCF10A rereplic: A quantitative high throughput screen for small molecules that induce DNA re-replication in MCF 10a normal breast cells; MCF 10A DNA re-replication, Hoechst nuclear intensity, 48 h; Potency, µM (highest dose often 46.1 µM), inactives show at the highest dose activity, positive = re-replication, actives largely listed as activators; 350,000 tested, 2.9% active; AID 624296, 2012; note: % of control where 0% means no effect; nearly all actives have a fitted effect of over 50% in size
KB-V1 cytotox: qHTS assay for MDR1-selective chemotherapeutics: Primary screen using the drug-selected MDR subline cells KB-V1; KB-V1 MDR cells viability, CellTiter-Glo, 72 h; Potency, µM (titrated, usually from 46.1 µM), actives largely listed as cytotoxic; 400,000 tested, 3.4% active; note: % is set by controls: 0 for no effect and ±100 for the full control effect; nearly all actives have a fitted effect of over 60% in size
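KB-V1 cells (P-gp-expressing MDR subline of KB-3-1) in phenol-red-free DMEM with 10% FBS were exposed to library compounds over a concentration series for 72 h at 37 degrees C. Viability read by CellTiter-Glo luminescence; concentration-effect curves fitted after normalization.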
ELG1 repair inh: qHTS screen for small molecules that inhibit ELG1-dependent DNA repair in human embryonic kidney (HEK293T) cells expressing luciferase-tagged ELG1 | HEK293T ELG1-luciferase reporter, luminescence, 16 h; DNA damage induced by 5-fluorouridine | Potency, µM (highest dose often 46.1 µM), for inactives: top-dose activity change, negative = inhibition, hits mostly inhibitors | 330,000 tested, 2.3% active; note: % is set by controls: 0 for no effect and ±100 for the full control effect; nearly all actives have a fitted effect of over 55% in size
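Luminescence from the luciferase reporter, measured 30 min after ONE-Glo reagent at room temperature, was the read-out. Beforehand, 2,000 cells per well were exposed for 16 hr at 37 °C to 5-fluorouridine together with compound or vehicle.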
SW480 rereplic: A quantitative high throughput screen for small molecules that induce DNA re-replication in SW480 colon adenocarcinoma cells; 340,000 tested, 1.8% active; Potency, µM (top dose mostly 46.1 µM), for inactives: at the highest dose re-replication activation, actives largely listed as activators; SW480 DNA re-replication, Hoechst DNA content imaging, 48 h; note: % of control where 0% means no effect; nearly all actives have a fitted effect of over 55% in size
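Image-based DNA-content assay: after two days of treatment, nuclei were labelled with the DNA dye Hoechst and imaged, and hits were compounds raising the count of nuclei showing high fluorescence intensity.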
Starred values were filed as active, the others as inactive; i = inactive; ? = inconclusive; . = not tested or not shown; [ ] = dose if it differs, or a comment. A selection: hits, their analogues and other compounds. The true share with any hit is near 8.2%. Calls come from the whole dose curve; as a rule, active = well fitted curve in the direction sought with a large enough effect; inconclusive = small, poorly fitted or top-dose-only effect, or another doubt; inactive = no such curve, though single readings can be large; an effect the other way counts as inactive or inconclusive. Potency is the fitted concentration of half-maximal effect.

SMILES	KB-3-1 tox	MCF10A rereplic	KB-V1 cytotox	ELG1 repair inh	SW480 rereplic
Cc1cc(NC(=O)Nc2ccccc2F)ccc1Br	?	18µM*	?	?	?
O=S(=O)(Nc1ccc(F)cc1Cl)c1ccc(-c2cnc(C3CC3)o2)cc1	1.2µM*	1µM*	1.5µM*	-9%	?
COc1ccc(-c2ccc(=O)n(CC(=O)Nc3ccccc3C(F)(F)F)n2)cc1	i	.	i	.	.
COc1ccc(OC)c(NC(=O)c2ccc(OCC(=O)N3CCOCC3)c(OC)c2)c1	i	14%	i	-13%	-35%
COc1ccc(CN(C)C(=O)c2cccc(NC(=O)CC3SC(N4CCCCC4)=NC3=O)c2)c(OC)c1 (stereo unspecified)	16µM*	?	i	.	6.5µM*
COc1ccc(C(=O)Nc2ccccc2N2CCOCC2)cc1Br	i	-13%	i	-9%	-2%[9.22 µM]
Clc1ccccc1Cn1nnc2c(NCCN3CCOCC3)ncnc21	i	21%	21µM*	-7%	-3%
Cc1cc(C)cc(OC(=O)c2cc(-c3ccc(Cl)cc3)on2)c1	i	.	i	.	.
O=C(C[n+]1csc2ccccc21)c1ccccc1	i	.	i	.	.
COc1ccc(S(=O)(=O)N(CCc2ccccc2)CC(=O)Nc2ccc(C)c(C)c2)cc1OC	i	.	i	.	.
Cc1cc(N2CCN(C)CC2)ccc1NC(=O)c1ccc(-c2ccc(Cl)cc2)o1	i	1.2µM*	i	-4%	6%
CCN(CC)CCCN1CC(O)=C(c2nc3ccccc3s2)C1=N	i	-1%	i	17%	1%
CCn1c2ccccc2c2nc3ccccc3nc21	i	13µM*	i	-1%	14%
NC(=O)C1CCN(c2nnc(-c3ccc4c(c3)OCCCO4)s2)CC1	i	.	i	.	.
CCOc1ccc(C2c3cc(OCC)c(OCC)cc3CC(=O)N2c2ccc(C(=O)O)cc2)cc1OCC (stereo unspecified)	i	.	i	.	.
COc1ccccc1/C=C1\S/C(=N/NC(=O)c2cccc(Br)c2)NC1=O	8.2µM*	10µM*	?	1%	16%
CC1(C(=O)NC2CCCCC2)CCC(=O)N1C1CCN(Cc2ccccc2)CC1 (stereo unspecified)	i	.	i	.	.
O=c1[nH]cc(S(=O)(=O)NCc2ccccc2)c(=O)[nH]1	i	0%	i	17%	0%
COc1ccc(CNC(=O)Cn2c(=O)cc(-c3ccccc3)c3c(C)nn(C)c32)cc1	i	.	i	.	.
O=C(Nc1ccc2c(c1)OCCO2)C1c2ccccc2OCC(=O)N1Cc1ccccc1 (stereo unspecified)	i	.	i	.	.
CCCc1c(-c2ccc(Cl)cc2)ncn1Cc1cccc(-c2ccccc2)c1	16µM*	.	?	.	.
CC(C)CCCCCCNC(=S)Nc1ccc(S(=O)(=O)N2CCOCC2)cc1	?	13µM*	8.2µM*	?	?
CCc1ccc(OCC(=O)O/N=C(\N)c2ccccn2)cc1	i	0%	i	?	-2%
CCOC(=O)N1CCN(S(=O)(=O)N2CCCC(C(=O)NCc3cc(OC)ccc3OC)C2)CC1 (stereo unspecified)	i	.	?	.	.
Cc1ccc(/C=C/c2ccc(=O)n(Cc3ccccc3Cl)n2)cc1	?	?	21µM*	?	-5%
SMILES	KB-3-1 tox	MCF10A rereplic	KB-V1 cytotox	ELG1 repair inh	SW480 rereplic
O=C(CNc1ccc2c(c1)OCO2)N/N=C\c1cn(Cc2ccccc2)c2ccccc12	?	15%	?	?	-9%
CCSc1n[nH]c2nc3c(c(=O)n12)C1(CCCC1)Cc1ccccc1-3	i	?	i	-1%	-2%
COC(=O)CSc1nnc([C@H](Cc2ccccc2)NC(=O)OC(C)(C)C)o1	i	-3%	i	0%	-3%
Cc1ccc(C#N)c(SCc2ccccc2[N+](=O)[O-])n1	i	-7%	i	4%	-8%
O=C(NCCNc1ccc([N+](=O)[O-])cc1C(F)(F)F)c1cccc(F)c1	?	19%	18µM*	-16%	?
CCCCN(C)CCNC(=O)C1CCCN(S(=O)(=O)c2ccc3c(c2)oc(=O)n3C)C1 (stereo unspecified)	i	.	i	.	.
Nc1ccc(Nc2nc(-c3cc4ccccc4oc3=O)cs2)cc1	i	22%	?	?	2%
CCCCNC(=O)C[C@@H]1C[C@@]2(C(=O)OCC)CCCC=C2N(Cc2ccco2)C1=O	i	.	?	.	.
COc1cc(OC)c(-c2nc3cnccc3n2C)cc1OC	i	13%	i	?	-6%
C[C@@H](c1ccccc1)N1C[C@H](COCc2ccccc2)Oc2cc(N3CCC[C@@H]3CO)ccc2S1(=O)=O	i	.	i	.	.
N#C/C(=C(/O)c1ccc(Cl)cc1)c1nc2ccccc2[nH]1	i	-3%	i	17%	7%
CC[n+]1c(C=C2C=C(C)OC(C)=C2)sc2ccccc21	?	?	?	?	18µM*
Cc1ccc2occ(/C=N/NC(=O)c3ccccc3O)c(=O)c2c1	?	3%	i	?	18µM*
COc1cccc2c1C(=O)c1c(O)c3c(c(O)c1C2=O)C[C@@](O)(C(=O)CO)C[C@@H]3OC1CC(N)C(O)C(C)O1 (stereo partly specified)	?	?	.	.	-10%
CCC(C)Cn1c(C)nc2ccccc21 (stereo unspecified)	i	-5%	i	9.2µM*	-3%
O=C(c1cc(Cl)c(=O)n(Cc2ccc(Cl)cc2)c1)N1CCOCC1	i	-1%	21µM*	-8%	-5%
CN1CCN(C(=O)c2cccc(-c3cnc4cnc(-c5ccccc5Oc5ccccc5)cn34)c2)CC1	?	.	7.3µM*	.	.
Cc1nn(C)c(C)c1CCNC(=O)Nc1cccc(Cl)c1C	i	.	i	.	.
Nc1sc(Cc2ccccc2)cc1C(=O)c1c(-c2ccccc2)[nH]c2ccccc12	5.8µM*	.	13µM*	.	.
COc1ccc(-c2onc3ccc(C(=O)/C=C/N(C)C)cc23)cc1	?	18µM*	?	-11%	16µM*
COc1ccc(CNC(=O)c2cc3ccccc3o2)cc1OC	i	-1%	8.2µM*	?	13%
COc1ccc(-c2nc(C)c(CCNS(=O)(=O)c3ccc(F)cc3)s2)cc1OC	?	.	9.2µM*	.	.
S=C(NCc1ccccc1)Nc1cccc2cnccc12	i	18%	?	2.1µM*	-9%
O=C(Cc1cccc2ccccc12)NN1C(=O)/C(=C\c2cccnc2)SC1=S	i	-18%	i	-7%	3%

Bioassay records deposited in PubChem BioAssay by National Center for Advancing Translational Sciences (NCATS).
